“And” between values parts separate entries of the source, which are not always exact repeats. Equal entries are not always repeated. A number with no mark means an inactive call. Inconclusive results are not listed. Where a call stands in place of a potency, no number is given. The source made the active and inactive calls. Unless noted, calls follow the shape of the dose curve; as a rule, active = well fitted curve in the direction sought with a large enough effect; inconclusive = small, poorly fitted or top-dose-only effect, or another doubt; inactive = no such curve, though single readings can be large; an effect the other way counts as inactive or inconclusive.
What was measured:
[1] = AP1 Signaling Pathway (AID 357; active = well fitted curve in either direction with a large enough effect, not every such curve was filed as active); settings: ME-180 AP-1-bla reporter, EGF-induced, beta-lactamase ratio, 5 h
How it was run: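 AP-1-bla ME-180 cells with beta-lactamase reporter under AP-1 response element, stimulated with EC50 EGF; compounds titrated, 5 hours at 37 degrees Celsius. CCF4 read at 460/530 nm ratio; positive and negative modulators judged by AC50.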

[2] = target: Cytochrome P450 1A2 (Homo sapiens) (UniProt P05177); assay: p450-cyp1a2 (AID 410; calls by dose curve)
Cytochrome P450 1A2 (Homo sapiens), sequence (P05177 whole entry, looked up): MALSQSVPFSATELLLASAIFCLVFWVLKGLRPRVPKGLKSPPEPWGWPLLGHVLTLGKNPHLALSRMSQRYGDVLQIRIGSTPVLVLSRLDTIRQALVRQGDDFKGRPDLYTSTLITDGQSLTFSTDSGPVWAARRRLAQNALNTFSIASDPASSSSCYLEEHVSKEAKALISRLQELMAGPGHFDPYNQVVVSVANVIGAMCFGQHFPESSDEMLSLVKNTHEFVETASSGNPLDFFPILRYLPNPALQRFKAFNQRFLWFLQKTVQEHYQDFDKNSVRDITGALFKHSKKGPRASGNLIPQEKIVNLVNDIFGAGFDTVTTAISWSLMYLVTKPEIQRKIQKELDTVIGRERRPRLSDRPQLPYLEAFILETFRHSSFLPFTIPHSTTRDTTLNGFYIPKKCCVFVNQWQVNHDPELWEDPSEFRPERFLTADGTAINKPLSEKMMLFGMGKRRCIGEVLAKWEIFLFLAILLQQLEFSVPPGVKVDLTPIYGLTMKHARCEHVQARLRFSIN
How it was run: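 20nM CYP1A2 with 100uM Luciferin-ME (at Km) in 100mM KPO4; compound preincubated 10 min, NADPH regeneration added, 60 min at room temperature. Luciferin quantified by luminescence after detection reagent; normalized to 57 uM furafylline.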

[3] = NFAT Signaling Pathway (AID 444; active = well fitted curve in either direction with a large enough effect, not every such curve was filed as active;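 also: carbachol stimulus at about its EC50 of 1 µM final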); settings: Jurkat NFAT-bla M1, carbachol, beta-lactamase ratio, 5 h
How it was run: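 Jurkat cells with NFAT-driven β-lactamase reporter and co-expressed M1 receptor, stimulated with carbachol (final 1 uM, ~EC50), compound titration, 5 h at 37 °C. CCF4 loaded 1 h at RT; 460/530 nm ratio gave %activity and AC50.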

[4] = Stat Signaling Pathway (AID 446; active = well fitted curve in either direction with a large enough effect, not every such curve was filed as active;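 also: ME-180 cervical cancer cells given 40 pM IL-6 alongside compound; SIE-controlled beta-lactamase reporter measured as 460/530 nm FRET emission ratio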); settings: ME-180 SIE beta-lactamase reporter, IL-6 stimulated, 5 h
How it was run: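 IL-6/STAT signaling read in ME-180 cells via an SIE beta-lactamase reporter. Stimulus was 40 pM IL-6 (its AC50) for 5 hrs, so both activation and inhibition register.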

[5] = target: Glucocorticoid receptor (Homo sapiens) (UniProt P04150); assay: GR-GFP Redistribution (AID 450;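 active = compounds whose dose series gives a full or clear partial fitted curve of increased nuclear translocation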; also: potency is read from the fitted curve at half-maximal effect); settings: U2OS GR-GFP nuclear translocation, laser cytometry, 2 h
Glucocorticoid receptor (Homo sapiens), sequence (P04150 whole entry, looked up, the tested form may be a part): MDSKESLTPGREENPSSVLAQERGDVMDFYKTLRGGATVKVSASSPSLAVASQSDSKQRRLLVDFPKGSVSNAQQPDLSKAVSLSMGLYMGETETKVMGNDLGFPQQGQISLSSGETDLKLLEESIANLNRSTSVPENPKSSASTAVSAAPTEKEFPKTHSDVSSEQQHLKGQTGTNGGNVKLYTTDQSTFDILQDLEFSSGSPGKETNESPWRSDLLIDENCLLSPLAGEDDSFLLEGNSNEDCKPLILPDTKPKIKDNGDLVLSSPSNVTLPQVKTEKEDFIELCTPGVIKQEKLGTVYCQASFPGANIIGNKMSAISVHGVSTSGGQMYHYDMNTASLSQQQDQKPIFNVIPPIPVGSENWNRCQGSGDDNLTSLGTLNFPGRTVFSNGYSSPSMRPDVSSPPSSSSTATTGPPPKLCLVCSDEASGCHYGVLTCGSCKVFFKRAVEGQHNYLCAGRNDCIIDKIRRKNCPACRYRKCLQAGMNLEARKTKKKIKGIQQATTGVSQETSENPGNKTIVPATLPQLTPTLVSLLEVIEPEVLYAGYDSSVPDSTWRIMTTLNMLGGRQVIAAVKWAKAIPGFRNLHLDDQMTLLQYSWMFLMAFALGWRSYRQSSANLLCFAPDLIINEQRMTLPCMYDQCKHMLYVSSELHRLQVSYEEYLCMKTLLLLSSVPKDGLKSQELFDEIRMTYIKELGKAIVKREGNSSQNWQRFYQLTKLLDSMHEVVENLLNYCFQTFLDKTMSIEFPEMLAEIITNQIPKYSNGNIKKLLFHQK

[6] = target: Glucocorticoid receptor (Homo sapiens) (UniProt P04150); assay: GR-EFC Redistribution (AID 451; calls by dose curve; also: potency is read from the fitted curve at half-maximal effect); settings: CHO-K1 GR-EFC translocation, beta-gal luminescence, 2 h
How it was run: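 CHO-K1 cells expressing nuclear EA and GR-ED fragments of b-gal; compounds titrated up to 46 uM final, 2 h at 37 C. GR nuclear translocation read as complemented b-gal luminescence after 1 h RT detection.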

[7] = target: Mitogen-activated protein kinase 10 (Mus musculus) (UniProt Q61831); assay: JNK3 AlphaScreen Assay (AID 530; active = well fitted curve in either direction with a large enough effect, not every such curve was filed as active;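 also: kinase came from lysate of stimulated human HepG2 cells; signal reports phosphorylation of biotinylated GST-cJun 1-79 at Ser73 with 10 µM ATP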)
How it was run: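 Pre-activated (IL-1β/TNFα) JNK3 in HepG2 lysates phosphorylates biotin-GST-cJun(1-79), 10 uM ATP; anti-phospho-cJun(Ser73) AlphaScreen read at room temperature, pH 7.6 Tris buffer. Compounds pre-incubated 15 min as titrations.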

[8] = target: 3',5'-cyclic-AMP phosphodiesterase 4B (Homo sapiens) (UniProt Q07343); assay: qHTS Assay for Inhibitors of PDE-IV (AID 607; active = well fitted activation curve with a large enough effect in the main read-out, with a control signal flat, not every such curve was filed as active)
3',5'-cyclic-AMP phosphodiesterase 4B (Homo sapiens), sequence (Q07343 whole entry, looked up): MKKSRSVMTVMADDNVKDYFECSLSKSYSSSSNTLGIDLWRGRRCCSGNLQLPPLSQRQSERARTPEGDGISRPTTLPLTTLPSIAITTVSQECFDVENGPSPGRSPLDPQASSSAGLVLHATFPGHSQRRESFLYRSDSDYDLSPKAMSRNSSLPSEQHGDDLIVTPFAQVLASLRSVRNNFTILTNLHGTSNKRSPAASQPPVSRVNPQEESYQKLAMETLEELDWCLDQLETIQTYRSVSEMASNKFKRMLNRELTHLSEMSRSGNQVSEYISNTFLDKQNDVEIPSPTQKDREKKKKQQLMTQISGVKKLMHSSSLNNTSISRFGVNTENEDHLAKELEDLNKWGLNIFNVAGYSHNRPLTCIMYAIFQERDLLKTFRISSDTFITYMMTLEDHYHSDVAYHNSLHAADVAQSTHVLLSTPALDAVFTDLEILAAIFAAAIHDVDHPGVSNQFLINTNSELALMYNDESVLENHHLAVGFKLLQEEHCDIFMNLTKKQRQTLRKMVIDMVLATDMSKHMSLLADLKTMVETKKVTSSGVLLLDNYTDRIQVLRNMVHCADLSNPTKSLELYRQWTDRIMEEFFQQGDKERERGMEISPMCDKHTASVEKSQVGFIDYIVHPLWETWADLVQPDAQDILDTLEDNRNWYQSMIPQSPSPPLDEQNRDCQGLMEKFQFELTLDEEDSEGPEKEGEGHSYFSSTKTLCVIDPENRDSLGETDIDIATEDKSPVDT
How it was run: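 Live HEK293 cells with a modified cyclic nucleotide-gated (CNG) channel report intracellular cAMP via membrane-potential dye fluorescence (ex 535/em 590 nm). Endogenous PDE-IV was targeted. Compounds were tested at up to 22.9 uM final; RO 20-1724 100 uM served as control.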

[9] = target: Guanine nucleotide-binding protein G(i) subunit alpha-1 (Homo sapiens) (UniProt P63096); assay: qHTS Assay for Inhibitors of RGS12 GoLoco Motif Activity (Green Fluorophore) (AID 879);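 also: negative values mean loss of peptide binding seen as reduced polarization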
Guanine nucleotide-binding protein G(i) subunit alpha-1 (Homo sapiens), sequence (P63096 whole entry, looked up): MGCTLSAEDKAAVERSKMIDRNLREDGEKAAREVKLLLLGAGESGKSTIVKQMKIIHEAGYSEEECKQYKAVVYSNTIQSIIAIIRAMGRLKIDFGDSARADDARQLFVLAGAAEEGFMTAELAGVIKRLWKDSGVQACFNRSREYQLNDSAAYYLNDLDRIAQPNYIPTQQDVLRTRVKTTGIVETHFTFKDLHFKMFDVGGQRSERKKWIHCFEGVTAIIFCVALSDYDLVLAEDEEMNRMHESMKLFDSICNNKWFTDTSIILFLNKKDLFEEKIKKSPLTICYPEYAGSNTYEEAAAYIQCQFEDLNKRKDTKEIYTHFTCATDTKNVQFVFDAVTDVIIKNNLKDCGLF
How it was run: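 Fluorescence polarization assay: 50 nM Gαi1 with 10 nM FITC-labeled RGS12 GoLoco peptide in 10 mM Tris pH 7.5, 150 mM NaCl, 0.1 mM GDP, 0.05% NP40, 10 min at room temperature with compound.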

[10] = target: Cytochrome P450 3A4 (Homo sapiens) (UniProt P08684); assay: qHTS Assay for Activators of Cytochrome P450 3A4 (AID 885); also: nearly all actives have a fitted effect of over 65% in size
Cytochrome P450 3A4 (Homo sapiens), sequence (P08684 whole entry, looked up): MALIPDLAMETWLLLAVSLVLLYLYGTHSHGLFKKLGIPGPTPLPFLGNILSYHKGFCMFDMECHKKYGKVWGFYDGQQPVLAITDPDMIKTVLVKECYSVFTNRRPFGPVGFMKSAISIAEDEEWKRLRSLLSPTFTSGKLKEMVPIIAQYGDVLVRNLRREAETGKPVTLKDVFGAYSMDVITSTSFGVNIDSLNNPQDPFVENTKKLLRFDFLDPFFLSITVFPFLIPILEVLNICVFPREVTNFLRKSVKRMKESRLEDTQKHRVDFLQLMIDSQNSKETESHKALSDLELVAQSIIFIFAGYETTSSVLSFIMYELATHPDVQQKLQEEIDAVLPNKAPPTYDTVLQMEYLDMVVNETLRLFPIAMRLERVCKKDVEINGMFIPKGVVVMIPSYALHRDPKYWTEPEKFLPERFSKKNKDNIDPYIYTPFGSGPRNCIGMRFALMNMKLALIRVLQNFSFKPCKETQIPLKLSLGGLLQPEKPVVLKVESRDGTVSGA
How it was run: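 Quantitative HTS format: compounds preincubated with 20nM human CYP3A4 and Luciferin-PPXE substrate at KM, reaction started by NADPH regeneration, stopped after 60 min, luciferase luminescence read 20 min later.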

[11] = qHTS Assay for Identification of Small Molecule Antagonists for NFkB Signaling Pathway (AID 895; active = well fitted inhibition curve with a large enough effect in the signal ratio, with a control signal flat, not every such curve was filed as active; the % refers to the signal ratio)
How it was run: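 ME-180 NFkB-bla cells (beta-lactamase under NFkB response element), plated overnight, treated with compound then 10 pM TNF alpha (about EC50) for 5 hrs at 37 C. LiveBLAzer FRET read at 460/530 nm emission, 405 nm excitation.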

[12] = qHTS Assay for Identification of Small Molecule Agonists for Thrombopoietin (TPO) Signaling Pathway (AID 917)
How it was run: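 Murine Ba/F3 cells expressing human TPO receptor and GPIIb-promoter luciferase, IL-3-starved overnight, given compound plus TPO at 26 pM (EC50). After 24 h at 37 C, 5% CO2, luminescence read.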

[13] = target: Muscarinic acetylcholine receptor M1 (Rattus norvegicus) (UniProt P08482); assay: qHTS Assay for Antagonists of Acetylcholine Muscarinic M1 Receptor: Kinetic Measurement of Intracellular Calcium Response (AID 943); also: nearly all actives have a fitted effect of over 75% in size
Muscarinic acetylcholine receptor M1 (Rattus norvegicus), sequence (P08482 whole entry, looked up): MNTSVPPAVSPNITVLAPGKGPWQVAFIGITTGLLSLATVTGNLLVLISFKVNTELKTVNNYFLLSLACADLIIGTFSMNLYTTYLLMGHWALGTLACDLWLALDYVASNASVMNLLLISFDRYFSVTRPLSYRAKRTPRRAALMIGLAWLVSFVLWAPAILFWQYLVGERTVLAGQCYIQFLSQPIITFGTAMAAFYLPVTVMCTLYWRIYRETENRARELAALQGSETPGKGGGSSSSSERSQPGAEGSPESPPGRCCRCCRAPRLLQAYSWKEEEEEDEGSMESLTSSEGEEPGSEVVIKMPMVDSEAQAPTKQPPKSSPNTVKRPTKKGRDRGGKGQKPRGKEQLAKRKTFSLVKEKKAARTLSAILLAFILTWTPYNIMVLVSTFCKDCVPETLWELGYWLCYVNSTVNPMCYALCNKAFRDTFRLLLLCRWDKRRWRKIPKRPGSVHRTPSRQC
How it was run: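 CHO cells expressing rat M1 receptor, Fluo-4 loaded, preincubated 10 min with compound, then stimulated with EC80 carbachol (100 nM final). Kinetic calcium fluorescence over 4 min; response taken as peak over basal signal.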

[14] = target: Muscarinic acetylcholine receptor M1 (Rattus norvegicus) (UniProt P08482); assay: qHTS Assay for Antagonists of Acetylcholine Muscarinic M1 Receptor: Measurement of IP-One Response (AID 944); also: nearly all actives have a fitted effect of over 75% in size
How it was run: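 CHO cells stably expressing rat M1, pretreated 10 min with compound, then stimulated 30 min with carbachol at EC80 (200 nM) in LiCl-containing buffer pH 7.4; IP1 accumulation read by HTRF competition (665/620 nm).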

[15] = target: Pyruvate kinase (Leishmania mexicana) (UniProt Q27686); assay: qHTS Validation Assay for Inhibitors of Leishmania Mexicana Pyruvate Kinase (AID 945)
Pyruvate kinase (Leishmania mexicana), sequence (Q27686 2-499 E452W): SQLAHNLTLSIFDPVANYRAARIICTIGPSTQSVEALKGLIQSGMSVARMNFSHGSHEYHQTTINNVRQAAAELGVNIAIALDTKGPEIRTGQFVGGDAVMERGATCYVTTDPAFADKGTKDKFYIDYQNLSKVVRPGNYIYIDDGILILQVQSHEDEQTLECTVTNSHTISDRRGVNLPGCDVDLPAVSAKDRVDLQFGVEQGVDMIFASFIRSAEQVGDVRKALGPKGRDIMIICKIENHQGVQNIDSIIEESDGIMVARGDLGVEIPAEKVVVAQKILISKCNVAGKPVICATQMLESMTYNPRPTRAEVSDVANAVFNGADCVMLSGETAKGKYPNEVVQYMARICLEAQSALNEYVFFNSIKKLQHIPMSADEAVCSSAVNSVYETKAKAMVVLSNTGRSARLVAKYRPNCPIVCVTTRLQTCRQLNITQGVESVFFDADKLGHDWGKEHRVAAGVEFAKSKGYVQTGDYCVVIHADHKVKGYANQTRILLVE
How it was run: (§1)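 Luminescent ATP detection (PKLight) after a 1 h room-temperature reaction of 0.2 nM LmPYK E451W mutant with 0.5 mM PEP and 0.1 mM ADP at pH 7.2. Activity is normalized to DMSO-only control wells.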

[16] = target: Pyruvate kinase PKM (Homo sapiens) (UniProt P14618); assay: qHTS Assay for Activators of Human Muscle Pyruvate Kinase (AID 954; active = well fitted curve in the direction sought with a large enough effect, not every such curve was filed as active)
Pyruvate kinase PKM (Homo sapiens), sequence (P14618 whole entry, looked up): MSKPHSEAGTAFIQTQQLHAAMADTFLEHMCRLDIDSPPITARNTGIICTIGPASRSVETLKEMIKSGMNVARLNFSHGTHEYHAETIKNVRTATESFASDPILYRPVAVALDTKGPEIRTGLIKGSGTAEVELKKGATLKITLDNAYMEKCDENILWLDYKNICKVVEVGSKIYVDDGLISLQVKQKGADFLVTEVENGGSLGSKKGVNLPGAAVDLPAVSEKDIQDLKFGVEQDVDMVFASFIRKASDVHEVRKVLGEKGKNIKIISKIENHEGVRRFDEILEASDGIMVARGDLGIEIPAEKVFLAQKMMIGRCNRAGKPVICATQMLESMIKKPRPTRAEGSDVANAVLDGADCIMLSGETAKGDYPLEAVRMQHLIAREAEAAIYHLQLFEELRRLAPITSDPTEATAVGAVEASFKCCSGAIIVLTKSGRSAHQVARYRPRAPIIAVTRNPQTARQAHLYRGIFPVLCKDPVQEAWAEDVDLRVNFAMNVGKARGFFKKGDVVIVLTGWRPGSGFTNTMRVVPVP
How it was run: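 Enzyme was run at intermediate activity so both inhibitors and activators could be detected. ATP formed from ADP and PEP by 0.1 nM human PKM2 during a 1 h room-temperature incubation was quantified by coupled luciferase luminescence.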

[17] = target: Pyruvate kinase (Leishmania mexicana) (UniProt Q27686); assay: qHTS Validation Assay for Activators of Leishmania Mexicana Pyruvate Kinase (AID 959); settings: purified L. mexicana pyruvate kinase, enzyme activity
How it was run: as §1

[18] = target: Alpha-galactosidase A (Homo sapiens) (UniProt P06280); assay: Counterscreen for Glucocerebrosidase Inhibitors: qHTS Assay for Human alpha-Galactosidase at pH 4.5 (AID 992)
How it was run: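 Read-out is 4-methylumbelliferone fluorescence (365 nm excitation, 440 nm emission) after a pH 10 NaOH/glycine stop. Reactions held 2 nM enzyme and 80 uM substrate at pH 4.5 for 20 min at room temperature.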

[19] = target: alpha-glucosidase (Oryza sativa, rice) (UniProt Q653V4); assay: Counterscreen for Glucocerebrosidase Inhibitors: qHTS Assay for Rice alpha-Glucosidase at pH 5.0 (AID 997)
How it was run: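 Rice alpha-glucosidase (4 nM final) with 400 uM 4-methylumbelliferyl-alpha-D-glucopyranoside in citrate buffer pH 5.0, 20 min at room temperature, stopped at pH 10; fluorescence 365/440 nm, compounds 0.7 nM–77 uM, AC50 from Hill fits.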

[20] = target: ATP-dependent 6-phosphofructokinase (Trypanosoma brucei brucei) (UniProt O15648); assay: qHTS Assay to Find Inhibitors of T. brucei phosphofructokinase: hit validation (AID 492961)
How it was run: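 Luminescence from ADP-Glo reports ADP generated as T. brucei PFK (1.25 nM) phosphorylates 0.5 mM fructose-6-phosphate using 0.1 mM ATP. Reactions ran 45 min at room temperature, pH 8.0.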

[21] = target: Luciferin 4-monooxygenase (Photinus pyralis) (UniProt P08659); assay: Biochemical firefly luciferase enzyme assay for NPC (AID 624030);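 also: purified P. pyralis luciferase at 10 nM with luciferin and ATP substrate; nearly all actives have a fitted effect of over 70% in size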
Luciferin 4-monooxygenase (Photinus pyralis), sequence (P08659 whole entry, looked up): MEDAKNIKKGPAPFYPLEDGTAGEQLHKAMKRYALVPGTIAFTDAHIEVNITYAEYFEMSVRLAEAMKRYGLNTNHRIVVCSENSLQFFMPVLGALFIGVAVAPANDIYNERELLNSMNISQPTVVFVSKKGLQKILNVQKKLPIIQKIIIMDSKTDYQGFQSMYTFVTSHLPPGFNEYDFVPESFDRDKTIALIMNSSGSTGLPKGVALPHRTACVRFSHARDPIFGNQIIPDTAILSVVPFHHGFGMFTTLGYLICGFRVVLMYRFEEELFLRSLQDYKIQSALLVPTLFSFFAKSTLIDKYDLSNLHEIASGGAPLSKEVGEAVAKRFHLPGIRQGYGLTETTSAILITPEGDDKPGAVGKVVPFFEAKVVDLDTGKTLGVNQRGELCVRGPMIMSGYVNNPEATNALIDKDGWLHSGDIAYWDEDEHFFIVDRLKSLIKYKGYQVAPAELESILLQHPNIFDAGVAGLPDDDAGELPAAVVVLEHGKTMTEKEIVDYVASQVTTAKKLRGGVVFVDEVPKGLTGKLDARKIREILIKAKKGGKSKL
How it was run: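 Purified P. pyralis luciferase at 10 nM in 50 mM Tris Acetate (final), luminescence read within 5 minutes of enzyme addition to compounds. Activity normalised to PTC124 versus DMSO; concentration-response curves classed by r2, magnitude and activity.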

[22] = S16 Schwann cell viability assay (CellTiter-Glo assay) (AID 624031);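 also: cellular ATP luminescence as a viability measure; nearly all actives have a fitted effect of over 70% in size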
How it was run: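 Untransfected S16 rat Schwann cells; compound 24 h, 37 °C/5% CO2; CellTiter-Glo ATP luminescence. % activity vs no-cell wells and DMSO controls (0%); concentration-effect curves classed by r2, response magnitude, activity.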

[23] = S16 Schwann cell PMP22 intronic element firefly luciferase assay (AID 624032); also: nearly all actives have a fitted effect of over 30% in size
How it was run: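 Rat S16 Schwann cells stably carrying firefly luciferase driven by a PMP22 intronic element, in 10% FBS, treated 24 h at 37 C. ONE-Glo luminescence normalized to PTC124 control and DMSO (0%); curves classed by r2, magnitude and activity.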

[24] = S16 Schwann cell PMP22 intronic element beta-lactamase assay (AID 624044; calls by dose curve; also: nearly all actives have a fitted effect of over 15% in size)
How it was run: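 Rat S16 Schwann cells with beta-Lac driven by a PMP22 intronic element, compound-treated 24 h at 37 °C. LiveBLAzer FRET B/G read: 460 nm normalized to potassium clavulanate vs DMSO; 535 nm FRET as viability; concentration-effect curves classified.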

[25] = qHTS profiling for inhibitors of Plasmodium falciparum proliferation (AID 504749); also: nearly all actives have a fitted effect of over 60% in size; settings: P. falciparum in erythrocytes, SYBR Green DNA, 72 h, at 28.7 µM (top of the series)
How it was run: (§2)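 P. falciparum-infected erythrocytes (0.3% parasitemia, 2.5% hematocrit) incubated with compound 72 h at 37 C, 5% CO2. Parasite DNA detected by SYBR Green after lysis, overnight at room temperature; normalised to 0.29 uM artemisinin and DMSO.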

[26] = tested on: 3D7; assay: as above; settings: P. falciparum in erythrocytes, SYBR Green DNA, 72 h; series mostly up to 12.8 µM
How it was run: as §2

[27] = tested on: 7G8; assay: as above; settings: P. falciparum in erythrocytes, SYBR Green DNA, 72 h; series mostly up to 12.8 µM
How it was run: as §2

[28] = tested on: AA1029; assay: as above; settings: P. falciparum in erythrocytes, SYBR Green DNA, 72 h; series mostly up to 12.8 µM
How it was run: as §2

[29] = tested on: AS120; assay: as above; settings: P. falciparum in erythrocytes, SYBR Green DNA, 72 h; series mostly up to 28.7 µM
How it was run: as §2

[30] = tested on: ATS189; assay: as above; settings: P. falciparum in erythrocytes, SYBR Green DNA, 72 h; series mostly up to 12.8 µM
How it was run: as §2

[31] = tested on: ATS95; assay: as above; settings: P. falciparum in erythrocytes, SYBR Green DNA, 72 h; series mostly up to 12.8 µM
How it was run: as §2

[32] = tested on: C2A; assay: as above; settings: P. falciparum in erythrocytes, SYBR Green DNA, 72 h; series mostly up to 12.8 µM
How it was run: as §2

[33] = tested on: CP185; assay: as above; settings: P. falciparum in erythrocytes, SYBR Green DNA, 72 h; series mostly up to 12.8 µM
How it was run: as §2

[34] = tested on: CP191; assay: as above; settings: P. falciparum in erythrocytes, SYBR Green DNA, 72 h; series mostly up to 12.8 µM
How it was run: as §2

[35] = tested on: CP192; assay: as above; settings: P. falciparum in erythrocytes, SYBR Green DNA, 72 h; series mostly up to 28.7 µM
How it was run: as §2

[36] = tested on: CP194; assay: as above; settings: P. falciparum in erythrocytes, SYBR Green DNA, 72 h; series mostly up to 12.8 µM
How it was run: as §2

[37] = tested on: CP201; assay: as above; settings: P. falciparum in erythrocytes, SYBR Green DNA, 72 h; series mostly up to 12.8 µM
How it was run: as §2

[38] = tested on: CP203; assay: as above; settings: P. falciparum in erythrocytes, SYBR Green DNA, 72 h; series mostly up to 12.8 µM
How it was run: as §2

[39] = tested on: CP211; assay: as above; settings: P. falciparum in erythrocytes, SYBR Green DNA, 72 h; series mostly up to 12.8 µM
How it was run: as §2

[40] = tested on: CP215; assay: as above; settings: P. falciparum in erythrocytes, SYBR Green DNA, 72 h; series mostly up to 28.7 µM
How it was run: as §2

## CC(=O)OCC1=C(C(=O)O)N2C(=O)[C@@H](NC(=O)CSc3ccncc3)[C@@H]2SC1
[1]; at 17.2 µM (top of the series)
  activity change, negative = inhibition: 9.51%
[1]; at 38 µM (top of the series)
  activity change, negative = inhibition: 11%
[2]
  Potency: inactive
[3]; at 17.2 µM (top of the series)
  activity change, negative = inhibition: 7.12%
[3]; at 38 µM (top of the series)
  activity change, negative = inhibition: 4.33%
[4]; at 17.2 µM (top of the series)
  activity, negative = inhibition: 8.61%
[4]; at 38 µM (top of the series)
  activity, negative = inhibition: -9.45%
[5]
  Potency: > 46 µM and > 20.6 µM
[6]
  Potency: > 46 µM and > 20.6 µM
[7]
  Potency: inactive
[8]
  Potency: inactive
[9]
  Potency: inactive
[10]
  Potency: inactive
[11]
  Potency: inactive
[12]
  outcome: inactive
[13]
  Potency: inactive
[14]
  Potency: inactive
[15]
  outcome: inactive
[16]
  outcome: inactive
[17]
  Potency: 15.8 µM (active)
[18]
  outcome: inactive
[19]
  outcome: inactive
[20]
  outcome: inactive
[21]
  outcome: inactive
[22]
  Potency: inactive
[23]
  Potency: inactive
[24]
  outcome: inactive
[25]; parasite line A
  activity, negative = inhibition: -4.5%
[25]; parasite line B
  activity, negative = inhibition: -4.99%
[26]
  Potency: inactive
[27]
  Potency: inactive
[28]
  Potency: inactive
[29]
  Potency: inactive
[30]
  Potency: inactive
[31]
  Potency: inactive
[32]
  Potency: inactive
[33]
  Potency: inactive
[34]
  Potency: inactive
[35]
  Potency: inactive
[36]
  Potency: inactive
[37]
  Potency: inactive
[38]
  Potency: inactive
[39]
  Potency: inactive
[40]
  Potency: inactive
